Source: PubChem (National Center for Advancing Translational Sciences (NCATS))
Sampled rows, rich in hits. Any-hit rate of the full collection: about 17%.
TDP1 block = TDP1 (human) enzyme inhibition; Potency, µM (top dose mostly 130 µM), for inactives: at the highest dose activity change, negative = inhibition, usual class: inhibitors; AID 485290; Q9NUW8; hit rate 0.28% among 350,000; recombinant TDP1, AlphaScreen DNA substrate cleavage; also: % is scaled to controls: 0 for no effect and ±100 for the full control effect; nearly all actives have a fitted effect of over 40% in size
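Recombinant human Tdp1 (E. coli-expressed, 1 nM final) preincubated with compounds 15 min at room temperature, then 5'-biotin/3'-phosphotyrosine-FITC DNA substrate (15 nM final) added for 5 min. AlphaScreen beads (10 ug/ml final) added 10 min; cleavage lowers signal.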
TDP1 cell CPT = DT40-hTDP1 cell growth loss with CPT | chicken DT40 Tdp1-/-;hTDP1 cells + 20 nM CPT, ATP luminescence, 48 h | Potency, µM (doses to about 46.2 µM), without a hit: at the highest dose activity change, negative = growth inhibition, most hits filed as inhibitors | hit rate 12% among 420,000 | AID 686979; also: % is scaled to controls: 0 for no effect and ±100 for the full control effect; nearly all actives have a fitted effect of over 55% in size
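Chicken DT40 Tdp1-/- cells stably complemented with human TDP1 were seeded at 400 cells/well in medium containing 20 nM camptothecin, exposed to pin-transferred compounds, and grown at 37 °C for at least 48 hr. Viability was read as ATP luminescence.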
ClpP mod = qHTS Assay for Activators of ClpP. purified B. subtilis ClpP, FRET peptide cleavage, 20 min. hit rate 1.9% among 340,000. AID 651965, 2013. Potency, µM (doses to about 57.5 µM), without a hit: at the top dose activity change, negative = active; active = well fitted falling curve with a large enough effect; inconclusive = small, poorly fitted or top-dose-only effect; inactive = no such curve, though single readings can be large or run the other way; also: the source files actives as falling curves though it sought activators and does not explain the sign; nearly all actives have a fitted effect of over 65% in size
Target sequence (P80244 whole entry, looked up): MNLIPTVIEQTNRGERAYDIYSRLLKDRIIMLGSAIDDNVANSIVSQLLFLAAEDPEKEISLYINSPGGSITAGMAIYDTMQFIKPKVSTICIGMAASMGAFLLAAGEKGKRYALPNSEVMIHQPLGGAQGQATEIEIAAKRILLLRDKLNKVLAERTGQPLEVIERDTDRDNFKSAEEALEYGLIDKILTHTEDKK
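ClpP 10 microg/mL final, pH 8 Tris/KCl buffer with BSA, glycerol, Tween-20; compound pinned in; FRET-FV substrate; RT 20 min; Ex320/Em430; ΔFRET vs ADEP 5.8 microM, DMSO, no enzyme.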
TDP1 cell noCPT = qHTS for Inhibitors of human tyrosyl-DNA phosphodiesterase 1 (TDP1): qHTS in cells in absence of CPT; DT40 Tdp1-/- hTDP1 cells, no CPT, ATP luminescence, 48 h; Potency, µM (titrated, usually from 46.2 µM), without a hit: at the highest dose activity change, negative = growth inhibition, hits mostly inhibitors; hit rate 15% among 420,000; AID 686978, 2013; also: % is scaled to controls: 0 for no effect and ±100 for the full control effect; nearly all actives have a fitted effect of over 55% in size
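DT40 Tdp1-/-;hTDP1 cells, no CPT (DMSO vehicle only), 400 cells/well; compounds pin-transferred; ≥48 hr, 37 °C; CellTiter-Glo 30 min RT dark, luminescence read.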
Numbers without * were called inactive; [ ] = another dose, or the depositor's remark. Unless noted, calls follow the shape of the dose curve; as a rule, active = well fitted curve in the direction sought with a large enough effect; inconclusive = small, poorly fitted or top-dose-only effect, or another doubt; inactive = no such curve, though single readings can be large; an effect the other way counts as inactive or inconclusive. Potency is read from the fitted curve at half-maximal effect.

COC(=O)c1ccc(C)c(-n2c(C)cc(C=O)c2C)c1 was read as TDP1 block 0%, TDP1 cell CPT -11%, ClpP mod 0% and TDP1 cell noCPT inconclusive.
For C[C@H](NC(=O)/C(C#N)=C/c1ccc(O)c(O)c1)c1ccccc1 the results were TDP1 block 11%, TDP1 cell CPT 19µM* and TDP1 cell noCPT 19µM*.
CCCCNC(=O)c1nc(-c2ccccc2)oc1-c1ccc(Cl)cc1 was read as TDP1 cell CPT inconclusive, ClpP mod 4% and TDP1 cell noCPT inconclusive.
Screening CCCCSCCCNC(=O)c1c[nH]c2ccc(S(=O)(=O)Nc3cccc(OC)c3)cc2c1=O returned TDP1 block -4%, TDP1 cell CPT 21µM*, ClpP mod 1% and TDP1 cell noCPT 21µM*.
COc1ccccc1/C=C(/C(=O)OCC(=O)N(C)Cc1ccccc1)c1ccccc1 was read as TDP1 block -5%, TDP1 cell CPT inconclusive, ClpP mod -4% and TDP1 cell noCPT 13µM*.
COc1ccc(OC)c(NC(=O)COC(=O)C2CCCCC2)c1 was read as TDP1 block 0%, TDP1 cell CPT -10%, ClpP mod 0% and TDP1 cell noCPT -2%.
COc1cc(-c2nc3cnccn3c2Nc2ccc(C(C)C)cc2)ccc1O was read as TDP1 block 6%, TDP1 cell CPT 9.2µM*, ClpP mod inconclusive and TDP1 cell noCPT 8.2µM*.
For CC1CC=CC2C1C(=O)N(Cc1ccccc1)C2c1ccc(F)c(/C=C/c2ccccc2)c1 (stereo not drawn) the results were TDP1 block -2%.
O=C(Nc1ccccc1)c1nnsc1S(=O)c1ccc(Cl)cc1 (stereo not drawn) was read as TDP1 block 5%, TDP1 cell CPT 0.58µM*, ClpP mod 1% and TDP1 cell noCPT 0.82µM*.
CCOC(=O)C(C)Sc1nnc2ccc3ccccc3n12 (stereo not drawn) was read as TDP1 block 3%, TDP1 cell CPT -1%, ClpP mod -1% and TDP1 cell noCPT inconclusive.
Screening CCOc1ccc(S(=O)(=O)Nc2cc(Cl)ccc2OC)c2cccnc12 returned TDP1 block 2%, TDP1 cell CPT 15µM*, ClpP mod -2% and TDP1 cell noCPT 15µM*.
`CC(C(=O)NC1CCCC1)N(C(=O)Cn1nnc(-c2ccc(F)cc2)n1)c1ccccc1F` (stereo not drawn) gave TDP1 cell CPT 23µM* and TDP1 cell noCPT 23µM*.
For Cc1ccc2c(c1)N(CCC(=O)NC(C)C)C(=O)CO2 the results were TDP1 block 5%, TDP1 cell CPT inconclusive, ClpP mod 28µM* and TDP1 cell noCPT -2%.
O=C(COc1ccccc1C(=O)Nc1cccc(F)c1)Nc1ccc(Br)cc1 was read as TDP1 cell CPT inconclusive, ClpP mod -4% and TDP1 cell noCPT inconclusive.
Screening CC(C)NC(=O)C1(C)CCCN1C(=O)c1ccc2c(c1)C(C)(C)CCC2(C)C (stereo not drawn) returned TDP1 cell CPT 4.6µM*, ClpP mod -1% and TDP1 cell noCPT 3.7µM*.
O=C(O)Cc1cn(-c2ccccc2)nc1-c1ccccc1 was read as TDP1 block 8%, TDP1 cell CPT 3% and TDP1 cell noCPT -20%.
Cc1ccccc1C(=O)c1ccccc1C(=O)c1ccccc1 was read as TDP1 cell CPT inconclusive, ClpP mod -2% and TDP1 cell noCPT 16µM*.
`OC(COCC1CC=CCC1)Cn1cnc2ccccc21` (stereo not drawn) gave TDP1 block 8%, TDP1 cell CPT -24%, ClpP mod -2% and TDP1 cell noCPT -16%.
COc1ccc(-c2ccc(CN3C(CC(C)C)C(=O)N(Cc4cn(Cc5ccco5)nn4)CCS3(=O)=O)cc2)cc1OC (stereo not drawn) was read as TDP1 cell CPT inconclusive, ClpP mod -4% and TDP1 cell noCPT 16µM*.
For O=C(NCc1cccs1)C(=O)NCC1OCCCN1S(=O)(=O)c1cc(F)ccc1F (stereo not drawn) the results were TDP1 block 0%, TDP1 cell CPT 4%, ClpP mod -2% and TDP1 cell noCPT -22%.
Screening CCCN1C(=O)C(O)(C2COC(C)(C)CC2=O)c2ccccc21 (stereo not drawn) returned TDP1 block 2%, TDP1 cell CPT 3.7µM* and TDP1 cell noCPT 13µM*.
`Cc1nc2ccc(-c3nc4ccc(N)cc4[nH]3)cc2[nH]1` gave TDP1 block -1%, TDP1 cell CPT 2.9µM* and TDP1 cell noCPT 4.1µM*.
For CCCCCCCCCCCCCCCC(=O)OCC(NC(=O)C(Cl)Cl)C(O)c1ccc([N+](=O)[O-])cc1 (stereo not drawn) the results were TDP1 block 2%.
CCCCN1CC(COCc2ccccc2)Oc2cccc(Oc3ccc(OC)cc3)c2S1(=O)=O (stereo not drawn) was read as TDP1 cell CPT inconclusive, ClpP mod -4% and TDP1 cell noCPT 18µM*.
CC(=O)c1ccc(NC(=O)C2=CC(c3cccs3)=NS(=O)(=O)N2C)cc1 was read as TDP1 block 6%, TDP1 cell CPT inconclusive, ClpP mod -1% and TDP1 cell noCPT 16µM*.
For CSc1ccc2c(c1)C(N1CCN(C)CC1)Cc1ccc(F)cc1S2 (stereo not drawn) the results were TDP1 cell CPT inconclusive, ClpP mod -2% and TDP1 cell noCPT 16µM*.
`CC1(C)C2CCC1(C)C(OC(=O)c1ccccc1C(=O)O)C2` (stereo not drawn) gave TDP1 block 0%, TDP1 cell CPT -1% and TDP1 cell noCPT -4%.
`CCCN1CNc2c(c(=O)[nH]c(=S)n2CCc2ccc(OC)cc2OC)C1` gave TDP1 block 0%, TDP1 cell CPT inconclusive, ClpP mod -1% and TDP1 cell noCPT 13µM*.
Screening CCNC(=O)C1(C)CCN(C(=O)c2ccc(-c3ccccc3)cc2)C1 (stereo not drawn) returned TDP1 cell CPT 16µM*, ClpP mod -2% and TDP1 cell noCPT inconclusive.
Cc1nc(Nc2ccccc2)sc1C was read as TDP1 block 0%, TDP1 cell CPT 4%, ClpP mod -2% and TDP1 cell noCPT 19%.
`CCCCC/C=C\C/C=C\C/C=C\C/C=C\CCCC(=O)O[C@@H](CO)COCCCCCCCCCCCCCCCC` gave TDP1 block 7%, TDP1 cell CPT 3%[4.12 µM] and TDP1 cell noCPT 0%[4.12 µM].
For COc1ccccc1/C=C/c1nc2ccccc2n1C(C)C the results were TDP1 cell CPT 18µM*, ClpP mod 4% and TDP1 cell noCPT 21µM*.
For Cc1noc(C)c1COc1ccc(C(=O)N2CCCC(C(F)(F)F)C2)cc1 (stereo not drawn) the results were TDP1 block 0%, TDP1 cell CPT inconclusive, ClpP mod 1% and TDP1 cell noCPT inconclusive.
